From PubChem BioAssay
Sampled rows, rich in hits. Any-hit rate of the full collection: about 3.6%.
pS6 MEF inh: Acumen qHTS Assay for Inhibitors of the mTORC1 Signaling Pathway in MEF (Tsc2-/-, p53-/-) Cells: Sytravon. actives 0.78% (n = 44,000). AID 493208, 2011. Tsc2-/- p53-/- MEF, phospho-rpS6 immunofluorescence/PI, 24 h. Potency, µM (titrated, usually from 38.3 µM), inactives show at the top dose activity change, negative = inhibition, usual class: inhibitors;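 further: plate controls were DMSO for no effect and rapamycin for full effect; nearly all actives have a fitted effect of over 50% in size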
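Compounds act on Tsc2-/-, p53-/- fibroblasts carrying an empty vector for 24 h before fixation and dual staining for phospho-S6 and DNA (propidium iodide). Values are percentages of cells above a rapamycin-defined pS6/PI threshold.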
HTT prom inh: Primary qHTS for Identification of Small Molecule Inhibitors of Huntingtin Promoter Activity; HEK293 HTT promoter firefly luciferase reporter, 24 h; Potency, µM (top dose mostly 57.5 µM), for inactives: top-dose activity change, negative = inhibition, hits mostly inhibitors; actives 0.93% (n = 48,000); further: nearly all actives have a fitted effect of over 50% in size
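Firefly luciferase signal from promoter-reporter HEK293 cells was scaled between vehicle (0%) and zero RLU (-100%). Compounds were tested at final concentrations of up to 57.5 uM over 24 h at 37 degrees C. PTC124 at 50 uM final served as control inhibitor.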
HTT-AS promoter: Primary qHTS for Identification of Small Molecule Activators of Huntingtin-Antisense Promoter Activity; HEK293 HTT-AS promoter firefly luciferase reporter, 24 h; response scale: percent change from vehicle, -100% = no light; Potency, µM (titrated, usually from 57.5 µM), for inactives: at the highest dose activity change, positive = activation, actives largely listed as activators; actives 0.24% (n = 48,000); further: nearly all actives have a fitted effect of over 55% in size
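Firefly luciferase signal from promoter-reporter HEK293 cells was scaled between vehicle (0%) and zero RLU (-100%). Compounds were tested at final concentrations of up to 57.5 uM over 24 h at 37 degrees C. PTC124 at 50 uM final served as control inhibitor.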
PMP22 txn prim: Cell-based coincidence reporter assay to measure PMP22 gene transcription in S16 Pmp22-F2sN cells - Primary screen | AID 1508649, 2021 | Potency, µM (highest dose often 57.5 µM), for the others: at the highest dose activity change, negative = inhibition, most hits filed as inhibitors | actives 2% (n = 43,000) | S16 Pmp22-F2sN Schwann cells, FLuc/NLuc coincidence luminescence, 24 h; active means clear falling dose curves in both reporters; inconclusive means both reporters move, but less clearly or upward; inactive means either reporter flat; the % is the NLuc reporter signal; further: on the % scale 0 is the no-effect control and ±100 the full control effect
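Schwann cells carrying the coincidence reporter were exposed to library compounds for 24 h at 37C, then lysed and read for FLuc and, after quenching, NLuc luminescence on a CCD imager.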
S16 viability: Cell viability qHTS assay in S16 Pmp22-F2sN cells | S16 Pmp22-F2sN Schwann cells (luciferase reporters placed in the Pmp22 gene) viability, CellTiter-Glo, 24 h | Potency, µM (highest dose often 57.5 µM), without a hit: top-dose activity change, negative = cytotoxicity, usual class: cytotoxic | actives 0.48% (n = 43,000); further: on the % scale 0 is the no-effect control and ±100 the full control effect; nearly all actives have a fitted effect of over 65% in size
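Seed 500-1,000 S16 Pmp22-F2sN cells per well in phenol-red-free DMEM with 10% heat-inactivated FBS; pin-add 23 nL compound; incubate 24 h at 37C; add CellTiter-Glo, wait 15 min protected from light; read luminescence.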
* hit, by the source's call; ! = not confirmed by another sample. Unless noted, the call rests on the fitted dose curve; in most records, active means well fitted curve in the direction sought with a large enough effect; inconclusive means small, poorly fitted or top-dose-only effect, or another doubt; inactive means no such curve, though single readings can be large; an effect the other way counts as inactive or inconclusive. Potency means the concentration at half of the fitted maximal effect.

How did O=C(COc1ccc(Br)cc1Cl)Nc1ncn[nH]1 do in these assays?
pS6 MEF inh: -4%; HTT prom inh: 72%; HTT-AS promoter: 8.9µM*; PMP22 txn prim: 2%; S16 viability: -2%

Results for Cc1ccc(NS(=O)(=O)c2ccc3c(c2)CCN3C(=O)C2CC2)c(C)c1 ?
pS6 MEF inh: 1%; HTT prom inh: inconclusive; HTT-AS promoter: -26%; PMP22 txn prim: inconclusive; S16 viability: -4%

What do the screens show for `CON(C)C(=O)N1N=C(c2cc(F)ccc2F)S[C@]1(CCCN)c1ccccc1`?
HTT prom inh: -22%; HTT-AS promoter: -30%

How did Cc1cccc(CCNC(=O)c2c[nH]c3ccc(S(=O)(=O)Nc4ccccc4F)cc3c2=O)c1 do in these assays?
pS6 MEF inh: 1%; HTT prom inh: 22µM*; HTT-AS promoter: -46%; PMP22 txn prim: inconclusive; S16 viability: -1%

How did CCCCOC(=O)c1ccc(NC(=O)c2ccc3c(c2)CCCN3S(C)(=O)=O)cc1 do in these assays?
pS6 MEF inh: inconclusive; HTT prom inh: 5µM*; HTT-AS promoter: -29%; PMP22 txn prim: 13%; S16 viability: -19%

What do the screens show for `Cc1cccc(NS(=O)(=O)c2ccc3c(c2)CCN3C(=O)C2CCC2)c1`?
pS6 MEF inh: 3%; HTT prom inh: 20µM*; HTT-AS promoter: -52%; PMP22 txn prim: inconclusive; S16 viability: 1%

How did O=C(NCCc1ccccc1)c1ccc2nc(N3CCCCC3)sc2c1 do in these assays?
pS6 MEF inh: 1%; HTT prom inh: inconclusive; HTT-AS promoter: -43%; PMP22 txn prim: -8%; S16 viability: -7%

How did O=C(NCCn1cc(SCc2ccc(F)cc2)c2ccccc21)c1cccs1 do in these assays?
pS6 MEF inh: -1%; HTT prom inh: 28µM*; HTT-AS promoter: -48%; PMP22 txn prim: inconclusive; S16 viability: 1%

What do the screens show for `CCc1ccc(NC(=O)C(CC)n2c(=O)c(-c3ccccc3NC(C)=O)nc3ccccc32)cc1` (stereo not drawn)?
pS6 MEF inh: -10%; HTT prom inh: 14µM*; HTT-AS promoter: -35%; PMP22 txn prim: inconclusive; S16 viability: 1%

What do the screens show for `O=C(O)c1cccc(-c2noc(-c3ccccc3F)n2)c1`?
HTT prom inh: 7.9µM*!; HTT-AS promoter: 4%

Results for Cc1c(CCOc2ccc(C(=O)O)cc2)c2cc(Cl)ccc2n1C(c1ccccc1)c1ccccc1 ?
HTT prom inh: -3%; HTT-AS promoter: -12%

What do the screens show for `Cc1cc(CN2CCN(c3c(Br)cnc4nc(-c5ccc(N6CCN(C)CC6)cc5)[nH]c34)CC2)no1`?
HTT prom inh: -3%; HTT-AS promoter: -19%

What do the screens show for `COc1ccc(CNc2oc(-c3ccc(COc4ccc(Cl)cc4)o3)nc2C#N)cc1`?
pS6 MEF inh: 0%; HTT prom inh: 22µM*; HTT-AS promoter: -60%; PMP22 txn prim: -24%; S16 viability: 4%

What do the screens show for `CN(C)CC=CC(=O)Nc1cc2c(Nc3ccc(F)c(Cl)c3)ncnc2cc1O[C@H]1CCOC1`?
HTT prom inh: inconclusive; HTT-AS promoter: -45%

Results for Cc1cccc(-c2nnc(SCCC(=O)O)o2)c1 ?
pS6 MEF inh: 0%; HTT prom inh: 0.25µM*; HTT-AS promoter: -91%; PMP22 txn prim: -3%; S16 viability: -6%

What do the screens show for `Cc1cc(NC(=O)c2cc(-c3cccc(Cl)c3)on2)nn1Cc1ccc(Cl)cc1`?
pS6 MEF inh: 2%; HTT prom inh: 1.6µM*; HTT-AS promoter: -41%; PMP22 txn prim: -28%; S16 viability: 6%

Results for CC(C)(C)c1ccc(C(=O)NCC(c2cccs2)S(=O)(=O)c2ccc(F)cc2)cc1 (stereo not drawn) ?
pS6 MEF inh: -3%; HTT prom inh: 20µM*; HTT-AS promoter: -58%; PMP22 txn prim: inconclusive; S16 viability: inconclusive
